Screening results as filed in PubChem BioAssay.
Sampled rows, rich in hits. Any-hit rate of the full collection: about 21%.
TDP1 cell CPT: qHTS for Inhibitors of human tyrosyl-DNA phosphodiesterase 1 (TDP1): qHTS in cells in presence of CPT. chicken DT40 Tdp1-/-;hTDP1 cells + 20 nM CPT, ATP luminescence, 48 h. Potency, µM (highest dose often 46.2 µM), for the others: top-dose activity change, negative = growth inhibition, usual class: inhibitors. 12% of 420,000 active. AID 686979, 2013; also: potency is read from the fitted curve at half-maximal effect; nearly all actives have a fitted effect of over 55% in size
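Chicken DT40 Tdp1-/- cells stably complemented with human TDP1 were seeded at 400 cells/well in medium containing 20 nM camptothecin, exposed to pin-transferred compounds, and grown at 37 °C for at least 48 hr. Viability was read as ATP luminescence.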
RORg inh: qHTS for inhibitors of ROR gamma transcriptional activity | Nuclear receptor ROR-gamma (Mus musculus), P51450 | Drosophila S2 Gal4-RORgamma UAS-luciferase reporter, 20 h | Potency, µM (top dose mostly 53.6 µM), inactives show at the highest dose activity change, negative = inhibition, most hits filed as inhibitors | 5.4% of 310,000 active | AID 2551, 2010; also: potency is read from the fitted curve at half-maximal effect; nearly all actives have a fitted effect of over 60% in size
Target sequence (P51450 whole entry, looked up, the tested form may be a part): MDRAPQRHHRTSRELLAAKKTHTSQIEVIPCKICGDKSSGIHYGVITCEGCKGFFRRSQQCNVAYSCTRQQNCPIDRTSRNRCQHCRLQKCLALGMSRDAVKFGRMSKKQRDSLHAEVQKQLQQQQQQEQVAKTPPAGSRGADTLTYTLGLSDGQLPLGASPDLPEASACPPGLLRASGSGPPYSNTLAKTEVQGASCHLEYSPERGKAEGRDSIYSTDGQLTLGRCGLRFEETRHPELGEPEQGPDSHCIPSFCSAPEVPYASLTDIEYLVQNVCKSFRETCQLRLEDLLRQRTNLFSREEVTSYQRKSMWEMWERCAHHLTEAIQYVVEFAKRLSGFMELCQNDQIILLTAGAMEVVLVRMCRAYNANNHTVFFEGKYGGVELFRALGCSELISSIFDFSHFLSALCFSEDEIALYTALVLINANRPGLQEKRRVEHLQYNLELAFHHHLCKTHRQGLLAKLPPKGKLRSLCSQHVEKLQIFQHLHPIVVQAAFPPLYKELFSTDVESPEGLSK
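A Gal4/UAS one-hybrid system in insect cells: metallothionein-promoter Gal4–ROR gamma fusion plus Photinus luciferase reporter. Copper sulfate 700 uM final, 20 hr ambient incubation, luminescent detection after 10 min with reagent.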
Gal4-VP16 FLuc: VP16 counterscreen qHTS for inhibitors of ROR gamma transcriptional activity; Drosophila S2 Gal4-VP16 UAS-luciferase, luminescence, 20 h; 3.5% of 310,000 active; Potency, µM (highest dose often 53.6 µM), inactives show at the highest dose activity, negative = inhibition, most hits filed as inhibitors; AID 2546, 2010;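 also: Gal4-VP16 expression switched on by copper sulfate through the metallothionein promoter; potency is read from the fitted curve at half-maximal effect; nearly all actives have a fitted effect of over 50% in size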
IL1B secr inh: qHTS for Inhibitors of Inflammasome Signaling: IL-1-beta AlphaLISA Primary Screen; THP-1 LPS/ATP IL-1B secretion, AlphaLISA, 16 h; hits give low values; activity change, % at 57.5 µM; AID 743279, 2014; 4.7% of 360,000 active; in the data active = activity change below about -50%; inconclusive = mostly about -30% to -49%
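Secreted IL-1B measured by AlphaLISA bead assay after 16 h compound exposure of THP-1 cells; compounds (final up to 57.5 uM) added 1 h before LPS (250 ng/mL) and ATP (1.25 mM) stimulation; lower signal means less secretion.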
TDP1 cell noCPT: qHTS for Inhibitors of human tyrosyl-DNA phosphodiesterase 1 (TDP1): qHTS in cells in absence of CPT; DT40 Tdp1-/- hTDP1 cells, no CPT, ATP luminescence, 48 h; Potency, µM (doses to about 46.2 µM), for the others: at the top dose activity change, negative = growth inhibition, usual class: inhibitors; 15% of 420,000 active; also: potency is read from the fitted curve at half-maximal effect; nearly all actives have a fitted effect of over 55% in size
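Growth kinetics read by CellTiter-Glo luminescence after ≥48 hr at 37 °C. Cells: DT40 Tdp1-/- stably carrying human TDP1, 400 per well, compound exposure in the absence of CPT (DMSO vehicle).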
ELG1 repair inh: qHTS screen for small molecules that inhibit ELG1-dependent DNA repair in human embryonic kidney (HEK293T) cells expressing luciferase-tagged ELG1; HEK293T ELG1-luciferase reporter, luminescence, 16 h; DNA damage induced by 5-fluorouridine; Potency, µM (series often up to 46.1 µM), inactives show at the highest dose activity change, negative = inhibition, actives largely listed as inhibitors; 2.3% of 330,000 active; AID 504467, 2011; also: potency is read from the fitted curve at half-maximal effect; nearly all actives have a fitted effect of over 55% in size
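HEK293T cells expressing luciferase-tagged ELG1 (2,000/well) received 5-Fluorouridine plus compound or DMSO for 16 hr at 37 °C. Luciferase was read by ONE-Glo luminescence after 30 min at room temperature.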
* marks the source's active call; other numbers are inactive results. Unless noted, calls follow the shape of the dose curve; as a rule, active = well fitted curve in the direction sought with a large enough effect; inconclusive = small, poorly fitted or top-dose-only effect, or another doubt; inactive = no such curve, though single readings can be large; an effect the other way counts as inactive or inconclusive. % is scaled to controls: 0 for no effect and ±100 for the full control effect.

Results for CCC/C(=N\NC(=O)c1ccco1)c1ccc(Cl)s1 ?
TDP1 cell CPT: -11.5%; RORg inh: 11.2µM*; Gal4-VP16 FLuc: 17.8µM*; IL1B secr inh: inconclusive; TDP1 cell noCPT: -13.4%; ELG1 repair inh: -2.4%

Results for CCn1cc(C(=O)O)c(=O)c2cc(F)c(N3CCN(C(=S)NC(=O)c4ccccc4F)CC3)cc21 ?
TDP1 cell CPT: -20.1%; RORg inh: -3.8%; Gal4-VP16 FLuc: 4.0%; IL1B secr inh: -11.8; TDP1 cell noCPT: 14.6µM*; ELG1 repair inh: inconclusive

Results for CC(=O)c1ccc(NS(=O)(=O)c2cc3c(cc2C)N(C)CCO3)cc1 ?
TDP1 cell CPT: 10.3µM*; RORg inh: inconclusive; Gal4-VP16 FLuc: -18.4%; IL1B secr inh: 38.2; TDP1 cell noCPT: inconclusive; ELG1 repair inh: -16.5%

What do the screens show for `COc1cccc(-c2ccc3ncnc(NC4CC4)c3c2)c1`?
TDP1 cell CPT: 16.4µM*; RORg inh: 3.3%; Gal4-VP16 FLuc: inconclusive; TDP1 cell noCPT: 11.6µM*

What do the screens show for `N#CC1(C#N)COC23CCCCC2C1(C#N)C(=N)O3` (stereo unspecified)?
TDP1 cell CPT: 5.8µM*; RORg inh: 9.1%; Gal4-VP16 FLuc: -15.1%; IL1B secr inh: -53.0*; TDP1 cell noCPT: 5.8µM*; ELG1 repair inh: -9.1%

How did O=C(CSc1nc(-c2ccc(Cl)cc2)nc2c1Cc1ccccc1O2)N1CCCCC1 do in these assays?
TDP1 cell CPT: 1.4%; TDP1 cell noCPT: -14.4%

What do the screens show for `CCCCCCOc1ccc(CC(=O)O)cc1`?
TDP1 cell CPT: -0.5%; TDP1 cell noCPT: 0.4%

Results for COc1ccc(-n2c3c(c(=O)[nH]c2=O)C(C(F)(F)F)(C(F)(F)F)N=C(CC(C)C)N3)cc1 ?
TDP1 cell CPT: -24.8%; RORg inh: 0.0%; Gal4-VP16 FLuc: -2.9%; IL1B secr inh: 13.1; TDP1 cell noCPT: -16.2%; ELG1 repair inh: 2.0%

What do the screens show for `O=S(=O)(NCc1ccccn1)c1ccc(Cl)s1`?
TDP1 cell CPT: 23.8%; RORg inh: 8.91µM*; Gal4-VP16 FLuc: inconclusive; IL1B secr inh: -2.0; TDP1 cell noCPT: -22.5%; ELG1 repair inh: 1.3%

What do the screens show for `COCCCNCCCOc1ccc(Cl)cc1C(C)(C)C`?
TDP1 cell CPT: 11.6µM*; RORg inh: inconclusive; Gal4-VP16 FLuc: inconclusive; IL1B secr inh: -89.2*; TDP1 cell noCPT: 18.4µM*; ELG1 repair inh: -0.3%

How did CN(C)C1CCN(CCCOc2ccc(-c3ccc(C#N)cc3)cc2)C1 (stereo unspecified) do in these assays?
RORg inh: 1.9%; Gal4-VP16 FLuc: -3.3%

What do the screens show for `Cc1ccc(C)c(NC(=O)C2CCCN(S(=O)(=O)c3cccnc3)C2)c1` (stereo unspecified)?
TDP1 cell CPT: -23.3%; RORg inh: inconclusive; Gal4-VP16 FLuc: -3.0%; IL1B secr inh: 48.4; TDP1 cell noCPT: -17.5%; ELG1 repair inh: 1.2%

Results for COc1cc(Cl)c(C)cc1NC(=S)NN ?
TDP1 cell CPT: inconclusive; RORg inh: 2.51µM*; Gal4-VP16 FLuc: inconclusive; IL1B secr inh: 32.4; TDP1 cell noCPT: 18.4µM*; ELG1 repair inh: -25.7%

How did COc1ccc(Br)cc1CNC(=O)CCSCc1ccc(Cl)cc1 do in these assays?
TDP1 cell CPT: inconclusive; TDP1 cell noCPT: 25.9µM*

How did CCCCNc1cc(N2CCN(C3CCCCC3)CC2)c2noc3c2c1C(=O)c1ccccc1-3 do in these assays?
TDP1 cell CPT: 5.17µM*; TDP1 cell noCPT: 5.17µM*

Results for O=C(NCC(c1ccco1)N1CCc2ccccc21)c1cccc([N+](=O)[O-])c1 (stereo unspecified) ?
TDP1 cell CPT: 16.4µM*; IL1B secr inh: -4.2; TDP1 cell noCPT: 20.6µM*; ELG1 repair inh: inconclusive

Results for COc1ccc(Oc2ncc3ncc(=O)n(Cc4cccc(OC)c4)c3n2)cc1 ?
TDP1 cell CPT: inconclusive; RORg inh: 1.5%; Gal4-VP16 FLuc: -8.4%; TDP1 cell noCPT: inconclusive

What do the screens show for `CCc1ccc(/C=C/c2c([N+](=O)[O-])c(=O)n(C)c(=O)n2C)cc1`?
TDP1 cell CPT: inconclusive; RORg inh: inconclusive; Gal4-VP16 FLuc: 0.4%; IL1B secr inh: -98.4*; TDP1 cell noCPT: inconclusive; ELG1 repair inh: inconclusive

What do the screens show for `CCN(CC)S(=O)(=O)c1ccc(N2CCCCS2(=O)=O)cc1`?
TDP1 cell CPT: -15.1%; TDP1 cell noCPT: -22.6%

What do the screens show for `C/C(=C\c1ccc(N)cc1)c1nc2ccccc2[nH]1`?
TDP1 cell CPT: -12.2%; RORg inh: -22.4%; Gal4-VP16 FLuc: 1.7%; IL1B secr inh: inconclusive; TDP1 cell noCPT: -4.4%; ELG1 repair inh: inconclusive

What do the screens show for `COc1ccc(C(C)=O)cc1COC(=O)c1cnc(Cl)c(Cl)c1`?
TDP1 cell CPT: -5.5%; RORg inh: -40.0%; Gal4-VP16 FLuc: 3.4%; IL1B secr inh: -81.7*; TDP1 cell noCPT: -2.7%; ELG1 repair inh: 30.0%

Results for FC(F)(F)c1cc(CO[C@@H]2CCCN[C@@H]2c2ccccc2)cc(C(F)(F)F)c1 ?
TDP1 cell CPT: inconclusive; IL1B secr inh: inconclusive; TDP1 cell noCPT: 13µM*; ELG1 repair inh: -6.4%

Results for O=C(c1ccc(Cn2c(=S)[nH]c3cc4c(cc3c2=O)OCO4)cc1)N1CCN(c2ccccc2)CC1 ?
TDP1 cell CPT: inconclusive; RORg inh: 3.16µM*; Gal4-VP16 FLuc: 6.31µM*; IL1B secr inh: -3.2; TDP1 cell noCPT: 23.1µM*; ELG1 repair inh: inconclusive

What do the screens show for `CCCc1ccc2oc(C(=O)NCCN3CCCC(C(N)=O)C3)c(C)c2c1` (stereo unspecified)?
TDP1 cell CPT: inconclusive; RORg inh: 11.6%; Gal4-VP16 FLuc: 3.5%; IL1B secr inh: -21.6; TDP1 cell noCPT: inconclusive; ELG1 repair inh: 1.3%
